# Compound activity deposited in PubChem by several laboratories.
# CYP2C9 activ: CYP2C9 (human) activation | P11712 | recombinant CYP2C9, luciferin-H conversion, luminescence; stronger effect = higher value; factor 1 = untreated enzyme, 0 = blocked | activation factor at 5 µM | 96,000 tested, 1.4% active | AID 1024;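 active means activation factor of 2 or more for CYP2C9 at a 5 µM dose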;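 further: 0 = sulfaphenazole-blocked wells and 1 = vehicle-only wells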
# CYP2C19 inhib: inhibitors of human CYP2C19; CYP2C19 Supersomes, luciferin-H EGE luminescence, 30 min; inhibition, % at 5 µM; 96,000 tested, 21% active; AID 778;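 active means CYP2C19 inhibition above a set limit at 5 µM in the primary screen, cut at about 50% in these data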;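 further: plate controls were negative control wells for no effect and 2.5 mM tranylcypromine positive control for full effect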
# CYP2C9 inhib: blocks human cytochrome P450 2C9 | inhibition, % at 5 µM | AID 777 | 96,000 tested, 20% active | CYP2C9 Supersomes, luciferin-H conversion, luminescence | P11712;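 active means blocking of liver enzyme CYP2C9 beyond about 50% at 5 µM, limit read from the data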
# CYP2C19 activ: activators of human cytochrome P450 2C19; 96,000 tested, under 10 active; recombinant CYP2C19, luciferin-H EGE luminescence; stronger effect = higher value; 0 = fully inhibited enzyme, 1 = untreated enzyme; activation factor at 5 µM;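 active means activation factor of at least 2 at 5 µM in the primary screen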;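 further: 0 = wells with 2.5 mM tranylcypromine and 1 = vehicle-only wells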
# Cav32 inh: human Cav3.2 channel inhibition, primary screen; AID 449739; Cav3.2-expressing cells, Fluo-4 calcium fluorescence FDSS; stronger effect = lower value; O95180; B-score at 10 µM; 100,000 tested, 4% active;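 active means single-dose well whose peak fluorescence ratio is a statistical outlier from its plate by either plate-standardised score or position-corrected B-score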
# Target sequence (O95180 whole entry, looked up): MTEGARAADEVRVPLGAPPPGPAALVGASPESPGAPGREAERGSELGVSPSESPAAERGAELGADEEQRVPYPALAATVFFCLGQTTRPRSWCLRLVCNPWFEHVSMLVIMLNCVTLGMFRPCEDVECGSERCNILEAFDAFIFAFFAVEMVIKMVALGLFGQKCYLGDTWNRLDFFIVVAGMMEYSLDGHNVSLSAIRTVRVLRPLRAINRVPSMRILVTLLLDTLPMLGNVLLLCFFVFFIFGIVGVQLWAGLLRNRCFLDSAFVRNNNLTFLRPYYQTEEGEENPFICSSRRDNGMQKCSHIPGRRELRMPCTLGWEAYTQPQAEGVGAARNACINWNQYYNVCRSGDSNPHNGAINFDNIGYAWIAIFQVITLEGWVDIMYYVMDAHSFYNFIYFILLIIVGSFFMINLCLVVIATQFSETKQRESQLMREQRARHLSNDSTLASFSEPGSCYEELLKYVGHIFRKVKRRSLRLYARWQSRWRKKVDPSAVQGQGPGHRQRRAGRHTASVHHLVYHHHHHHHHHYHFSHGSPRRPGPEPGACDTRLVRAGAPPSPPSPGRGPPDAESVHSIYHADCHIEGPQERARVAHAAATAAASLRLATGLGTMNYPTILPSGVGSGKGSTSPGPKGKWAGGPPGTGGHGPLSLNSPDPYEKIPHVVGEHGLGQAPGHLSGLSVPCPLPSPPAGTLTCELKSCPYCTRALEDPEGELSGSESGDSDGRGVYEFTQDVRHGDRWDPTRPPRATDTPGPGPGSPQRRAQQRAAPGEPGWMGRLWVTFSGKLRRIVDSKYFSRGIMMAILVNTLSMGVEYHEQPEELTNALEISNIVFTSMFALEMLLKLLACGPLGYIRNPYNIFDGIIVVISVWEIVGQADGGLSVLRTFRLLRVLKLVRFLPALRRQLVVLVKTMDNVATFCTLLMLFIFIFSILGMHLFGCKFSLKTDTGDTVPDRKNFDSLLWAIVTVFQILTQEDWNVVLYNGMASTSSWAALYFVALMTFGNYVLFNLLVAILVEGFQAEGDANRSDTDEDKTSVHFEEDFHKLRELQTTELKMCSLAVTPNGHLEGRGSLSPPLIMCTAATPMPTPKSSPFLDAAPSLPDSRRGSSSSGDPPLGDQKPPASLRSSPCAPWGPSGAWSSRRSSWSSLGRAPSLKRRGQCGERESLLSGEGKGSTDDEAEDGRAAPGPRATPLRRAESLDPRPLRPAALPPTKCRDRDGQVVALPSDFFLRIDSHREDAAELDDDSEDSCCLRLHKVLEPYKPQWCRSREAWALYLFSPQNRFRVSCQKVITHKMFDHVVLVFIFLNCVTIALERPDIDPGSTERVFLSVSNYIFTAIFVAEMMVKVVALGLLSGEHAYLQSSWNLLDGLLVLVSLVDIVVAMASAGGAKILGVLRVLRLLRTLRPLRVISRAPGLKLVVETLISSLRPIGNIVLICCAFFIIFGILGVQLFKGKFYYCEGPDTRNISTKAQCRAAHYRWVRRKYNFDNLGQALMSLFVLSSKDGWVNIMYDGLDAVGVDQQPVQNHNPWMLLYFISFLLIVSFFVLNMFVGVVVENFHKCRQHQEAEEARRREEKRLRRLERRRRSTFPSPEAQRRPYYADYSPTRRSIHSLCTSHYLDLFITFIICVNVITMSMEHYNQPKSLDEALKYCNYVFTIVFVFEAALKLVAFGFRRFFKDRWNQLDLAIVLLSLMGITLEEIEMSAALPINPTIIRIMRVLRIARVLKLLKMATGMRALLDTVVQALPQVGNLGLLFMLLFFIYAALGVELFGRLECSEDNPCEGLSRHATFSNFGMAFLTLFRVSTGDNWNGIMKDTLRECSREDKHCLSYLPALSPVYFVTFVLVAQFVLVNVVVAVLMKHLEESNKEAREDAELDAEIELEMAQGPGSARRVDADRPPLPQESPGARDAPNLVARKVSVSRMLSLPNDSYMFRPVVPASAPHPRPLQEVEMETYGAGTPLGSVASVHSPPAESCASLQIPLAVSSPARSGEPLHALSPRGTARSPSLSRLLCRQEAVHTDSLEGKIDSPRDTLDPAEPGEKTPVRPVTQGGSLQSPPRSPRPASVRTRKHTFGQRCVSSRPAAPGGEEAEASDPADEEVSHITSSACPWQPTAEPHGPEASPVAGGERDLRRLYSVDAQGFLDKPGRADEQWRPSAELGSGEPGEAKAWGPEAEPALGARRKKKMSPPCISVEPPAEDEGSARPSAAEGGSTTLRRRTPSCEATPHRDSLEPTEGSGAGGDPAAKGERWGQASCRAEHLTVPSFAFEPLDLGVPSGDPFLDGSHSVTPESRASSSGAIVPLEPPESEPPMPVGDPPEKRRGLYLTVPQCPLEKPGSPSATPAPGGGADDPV
# * = called active by the depositor; · = no result shown. An excerpt weighted towards active compounds, which were near 27% of everything screened.
SMILES,CYP2C9 activ,CYP2C19 inhib,CYP2C9 inhib,CYP2C19 activ,Cav32 inh
CCOC(=O)c1sc(N)c(C#N)c1COC(=O)CNC(=O)c1ccccc1,0.3,42.2,72.9*,0.6,·
O=C(COC(=O)c1cccnc1)Nc1ccccc1,·,·,·,·,0.121
CN1C(=O)OC(C)(C)C1=O,·,·,·,·,1.11
COC(=O)c1cccc(S(=O)(=O)N2CCC(C)CC2)c1,1.2,54.9*,-16.0,0.5,-0.448
COc1ccc(-n2cnc3c(sc4nccc(N(C)C)c43)c2=O)cc1,1.6,-4.0,-59.8,1,-0.186
Cc1sc(-n2c(C)cc(/C=N/n3cnnc3)c2C)c(C#N)c1C,0.2,89.4*,82.9*,0.1,1.67
O=C1CC(NCc2ccccc2F)C(=O)N1c1ccccc1 (stereo unspecified),0.8,71.9*,20.2,0.3,0.312
Cc1ccc(-n2c(Cc3cccn3C)nnc2SCC(=O)Nc2cc(C)on2)cc1,0.9,2.5,5.1,1,-0.177
CC1C/C(=N/NC(=O)c2cccc(F)c2)c2ccc(O)cc2C1 (stereo unspecified),1.6,51.0*,-60.5,0.5,0.492
COC(=O)C1=C(C)N(CCc2ccc(OC)c(OC)c2)C(=O)C1,0.8,64.7*,16.3,0.4,0.47
CNC(=O)c1[nH]cnc1C(=O)Nc1ccccc1OC,·,·,·,·,-0.317
Cc1ccc(C)c(Cn2c(C(=O)OC(C)C)cc3c2ccn3C)c1,0.7,55.1*,34.9,0.4,-3.37
COc1ccc(CNC(=O)Nc2ccc(C)cc2)cc1,1.2,40.2,-15.3,0.6,0.0311
CCc1nnc(NC(=O)CN2CCC(O)(c3ccccc3OC)CC2)s1,1.1,-16.8,-10.1,1.2,0.254
CSc1ccc(S(=O)(=O)Nc2ccc(N3CCOCC3)c(Cl)c2)cc1,0,99.6*,97.5*,0,-3.72
Cc1cc(OCC(=O)NCCN2CCOCC2)cc(C)c1Br,2.1*,98.7*,-106.7,0,-0.181
O=C1CCN(Cc2ccccc2)CCN1CCO,·,·,·,·,0.487
COc1ccc(C(CNC(=O)c2cc3ccccc3cc2OC)N2CCCC2)cc1 (stereo unspecified),0.9,3.9,5.0,1,·
CCOC(=O)c1c(NC(=O)OC)sc(C(=O)N(CC)CC)c1C,0.3,56.3*,66.6*,0.4,0.781
NC(=O)c1noc(C(=O)N(CC(=O)NC2CCCC2)Cc2ccc3c(c2)OCO3)c1N,·,·,·,·,-0.159
CCN(CC)S(=O)(=O)c1cc(Br)ccc1OC,2.5*,97.5*,-149.0,0,-0.212
COC(=O)CCCC1=CC2=C(c3ccccc3)C(=O)C(C)(OC(=O)C3CCCC3)C(=O)C2=CN1Cc1ccc2c(c1)OCO2 (stereo unspecified),·,·,·,·,-1.81
Cc1c(C(=O)NC2CCCc3ccccc32)oc2ccccc12 (stereo unspecified),0.5,21.0,46.4,0.8,-4.57*
CCn1c(SCC(=O)N2CCCC2)nc2ccccc2c1=O,0.7,4.6,31.0,1,0.0524
CN1/C(=C\C(=O)COc2ccc3c(c2)OCO3)C(C)(C)c2ccccc21,0.1,23.8,86.6*,0.8,·
SMILES,CYP2C9 activ,CYP2C19 inhib,CYP2C9 inhib,CYP2C19 activ,Cav32 inh
COc1ccc(-n2c(COc3ccc(Cl)cc3)nnc2SCc2ccc(C#N)cc2)cc1,0.5,43.3,48.8,0.6,-4.26*
CCc1c(O)nc(SC2CC(=O)N(c3ccccc3)C2=O)[nH]c1=O (stereo unspecified),0.3,29.0,67.0*,0.7,-0.0403
Cc1ccc(C(=O)c2cn[nH]c2-c2ccccc2O)cc1,0.6,89.2*,44.1,0.1,-0.997
O=C(CSc1nnc(Cc2ccccc2)n1Cc1ccccc1)NCc1ccco1,·,·,·,·,-3.54
COCCCNCC(=O)c1c(N)n(Cc2ccccc2)c(=O)n(C)c1=O,0.9,0.5,12.6,1,0.348
COC(=O)c1ccc2c(=O)n(CCCCCC(=O)NCc3ccccc3)c(=O)[nH]c2c1,0.5,17.2,51.2*,0.8,-0.246
CCC(C)[C@H](N)c1cn([C@@H](Cc2cc3ccccc3[nH]2)C(=O)N2CCNCC2)nn1 (stereo partly specified),·,·,·,·,0.516
